Data: the supplement of paper PMC10849652
Targets with a hit are over-represented here; the source holds about 8,800 in all. About 0.5% of all pairs of compound and target were hits.

Key:
Assay in all cases: log2 fold change, soluble protein after heating vs DMSO (PISA); higher = thermal stabilisation; K562 lysate, 10 uM; active = over 0.2 and 3.5 SD of the protein, either way, in both replicates (recomputed)
[1] = compound: C1=CC=C(C=C1)[C@H](COC2=CC3=C(C=C2)NC(=O)N3)NC(=O)C4=CC=CN(C4=O)CC5=CC(=C(C=C5)F)F
Method in brief: (§1)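 Thermal stability, expressed as log-two fold change relative to solvent controls, is given from duplicates. Crude K562 extract in PBS pH 7.4 with 1 mM MgCl2, at 1 mg/mL protein, was treated with 10 μM compound for 30 min and heated in aliquots for 3 min across 48°C-58°C. After pooling, adjustment to 0.5% NP-40 at 4°C and centrifugation at 21,000xg for 90 min, supernatant protein was measured by TMTpro 16plex LC-MS/MS with channel sums equalised.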

[2] = compound: CC1=C(SC2=C1C(=N[C@H](C3=NN=C(N32)C)CC(=O)N)C4=CC=C(C=C4)Cl)C
Method in brief: as §1

[3] = compound: CC1=C2C(=CC=C1)N=C(N(C2=O)C3=CC=CC=C3C)CN4C=NC5=C(N=CN=C54)N
Method in brief: as §1

[4] = compound: Cc1sc2c(c1C)C(c1ccc(Cl)cc1)=N[C@@H](CC(=O)OC(C)(C)C)c1nnc(C)n1-2
Method in brief: as §1

[5] = compound: c1ccc([C@@H]2C[C@H]2NC2CCNCC2)cc1
Method in brief: as §1

Measured: log2 fold change

S100A11 (UniProt P31949)
Sequence of UniProt P31949 (P31949 whole entry, looked up): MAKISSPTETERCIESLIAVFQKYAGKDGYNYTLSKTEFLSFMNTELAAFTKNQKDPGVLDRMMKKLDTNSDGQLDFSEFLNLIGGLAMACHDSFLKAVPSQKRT
inactive: [1] 0.029 | [2] -0.075 | [3] -0.002 | [4] -0.029 | [5] -0.005

RCC1 isoform 2 (UniProt P18754)
inactive: [1] 0.023 | [2] 0.026 | [3] -0.013 | [4] 0.045 | [5] 0.014

RAD17 (UniProt O75943)
inactive: [1] -0.031 | [2] -0.077 | [3] 0.047 | [4] -0.066 | [5] 0.002

RNF149 (UniProt Q8NC42)
inactive: [1] -0.015 | [2] 0.022 | [3] -0.138 | [4] -0.081 | [5] 0

RELN (UniProt P78509)
inactive: [1] 0.033 | [2] -0.007 | [3] 0.025 | [4] -0.089 | [5] -0.036

RAP1B (UniProt P61224)
Sequence of UniProt P61224 (P61224 whole entry, looked up): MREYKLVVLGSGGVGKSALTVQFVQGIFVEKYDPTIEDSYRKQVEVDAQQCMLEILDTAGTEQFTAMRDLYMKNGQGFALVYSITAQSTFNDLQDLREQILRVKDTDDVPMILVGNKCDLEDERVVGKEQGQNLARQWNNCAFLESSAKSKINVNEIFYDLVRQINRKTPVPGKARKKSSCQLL
inactive: [1] 0.006 | [2] -0.023 | [3] 0.032 | [4] 0.055 | [5] 0.02

RBM5 (UniProt P52756)
inactive: [1] -0.074 | [2] 0.08 | [3] 0.062 | [4] 0.146 | [5] 0.103

RAB3IL1 (UniProt Q8TBN0)
inactive: [1] 0.047 | [2] 0.008 | [3] 0.02 | [4] 0.007 | [5] 0.039

RAE1 (UniProt P78406)
Sequence of UniProt P78406 (P78406 whole entry, looked up): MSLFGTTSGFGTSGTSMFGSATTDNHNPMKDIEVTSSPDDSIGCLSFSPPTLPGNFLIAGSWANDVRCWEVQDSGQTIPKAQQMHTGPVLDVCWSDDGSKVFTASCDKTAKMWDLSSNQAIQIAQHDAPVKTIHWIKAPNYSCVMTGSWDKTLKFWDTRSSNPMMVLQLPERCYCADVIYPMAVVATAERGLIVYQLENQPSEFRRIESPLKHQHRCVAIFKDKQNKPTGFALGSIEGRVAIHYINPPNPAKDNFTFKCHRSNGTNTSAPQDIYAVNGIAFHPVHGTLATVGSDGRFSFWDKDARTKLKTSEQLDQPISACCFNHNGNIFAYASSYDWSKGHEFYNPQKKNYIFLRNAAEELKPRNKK
inactive: [1] -0.022 | [2] -0.081 | [3] -0.005 | [4] 0.07 | [5] -0.022

RBMX (UniProt P38159)
inactive: [1] 0.089 | [2] -0.01 | [3] -0.004 | [4] -0.015 | [5] -0.072

RINT1 (UniProt Q6NUQ1)
inactive: [1] -0.021 | [2] -0.008 | [3] 0.019 | [4] -0.008 | [5] 0.026

QTRT2 isoform 4 (UniProt Q9H974)
Sequence of UniProt Q9H974 (Q9H974 whole entry, looked up): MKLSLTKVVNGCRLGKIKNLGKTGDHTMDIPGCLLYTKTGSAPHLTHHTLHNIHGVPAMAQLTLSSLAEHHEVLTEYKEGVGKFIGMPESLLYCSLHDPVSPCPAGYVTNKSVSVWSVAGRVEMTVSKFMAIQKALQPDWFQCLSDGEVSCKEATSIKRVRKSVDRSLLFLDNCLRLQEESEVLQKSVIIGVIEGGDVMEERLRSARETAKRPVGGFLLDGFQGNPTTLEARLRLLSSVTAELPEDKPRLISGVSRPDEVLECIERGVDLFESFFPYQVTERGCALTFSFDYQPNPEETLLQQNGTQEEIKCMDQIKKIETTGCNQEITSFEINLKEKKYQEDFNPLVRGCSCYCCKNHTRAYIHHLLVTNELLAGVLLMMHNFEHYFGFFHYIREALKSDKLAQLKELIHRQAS
inactive: [1] -0.004 | [2] 0.014 | [3] -0.03 | [4] -0.019 | [5] -0.157

RAPGEF4 (UniProt Q8WZA2)
Sequence of UniProt Q8WZA2 (Q8WZA2 whole entry, looked up): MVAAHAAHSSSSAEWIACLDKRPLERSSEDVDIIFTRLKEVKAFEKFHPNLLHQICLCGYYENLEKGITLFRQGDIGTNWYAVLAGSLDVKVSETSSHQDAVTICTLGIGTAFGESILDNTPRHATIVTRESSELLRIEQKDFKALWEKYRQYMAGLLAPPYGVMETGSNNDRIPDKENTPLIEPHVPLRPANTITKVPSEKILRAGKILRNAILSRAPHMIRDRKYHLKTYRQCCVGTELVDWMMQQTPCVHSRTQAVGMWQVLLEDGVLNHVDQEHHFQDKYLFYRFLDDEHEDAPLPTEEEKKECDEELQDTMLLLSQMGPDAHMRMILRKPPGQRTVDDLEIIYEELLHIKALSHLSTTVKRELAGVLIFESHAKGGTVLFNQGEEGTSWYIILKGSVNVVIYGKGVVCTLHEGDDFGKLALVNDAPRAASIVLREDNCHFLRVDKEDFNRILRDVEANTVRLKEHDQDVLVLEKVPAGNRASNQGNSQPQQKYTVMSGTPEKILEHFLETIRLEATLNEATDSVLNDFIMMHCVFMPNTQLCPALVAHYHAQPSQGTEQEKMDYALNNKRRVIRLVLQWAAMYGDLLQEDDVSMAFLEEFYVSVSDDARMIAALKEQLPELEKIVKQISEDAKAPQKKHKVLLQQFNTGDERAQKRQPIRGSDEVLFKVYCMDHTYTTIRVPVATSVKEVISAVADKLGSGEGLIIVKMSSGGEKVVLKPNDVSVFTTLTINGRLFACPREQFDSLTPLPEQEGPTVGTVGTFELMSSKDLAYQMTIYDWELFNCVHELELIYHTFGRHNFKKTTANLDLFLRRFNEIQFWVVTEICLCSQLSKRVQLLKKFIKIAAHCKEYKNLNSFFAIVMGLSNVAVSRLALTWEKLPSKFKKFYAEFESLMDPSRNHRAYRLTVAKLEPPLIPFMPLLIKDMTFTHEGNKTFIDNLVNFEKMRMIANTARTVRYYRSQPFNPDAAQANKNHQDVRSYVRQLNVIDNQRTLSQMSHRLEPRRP
inactive: [1] 0 | [2] 0.092 | [3] 0.06 | [4] -0.274 | [5] -0.558

RIPK1 (UniProt Q13546)
inactive: [1] -0.019 | [2] -0.015 | [3] -0.009 | [4] -0.04 | [5] -0.021

SERINC3 (UniProt Q13530)
Sequence of UniProt Q13530 (Q13530 whole entry, looked up): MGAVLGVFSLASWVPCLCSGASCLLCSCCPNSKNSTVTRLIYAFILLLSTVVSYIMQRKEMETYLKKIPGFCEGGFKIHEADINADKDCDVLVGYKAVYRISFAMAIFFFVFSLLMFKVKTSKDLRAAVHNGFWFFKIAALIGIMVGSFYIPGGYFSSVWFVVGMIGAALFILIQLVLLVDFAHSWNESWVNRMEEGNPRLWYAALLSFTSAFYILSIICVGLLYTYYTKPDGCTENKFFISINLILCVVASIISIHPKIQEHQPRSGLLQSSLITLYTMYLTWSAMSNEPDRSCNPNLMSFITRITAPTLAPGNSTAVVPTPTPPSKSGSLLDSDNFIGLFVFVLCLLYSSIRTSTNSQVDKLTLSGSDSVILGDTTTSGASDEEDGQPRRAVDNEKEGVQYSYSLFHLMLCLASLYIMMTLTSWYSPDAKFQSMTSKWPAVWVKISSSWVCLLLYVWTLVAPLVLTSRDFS
inactive: [1] 0.109 | [2] -0.016 | [3] 0.028 | [4] -0.056 | [5] -0.175

RECQL5 (UniProt O94762)
inactive: [1] -0.081 | [2] 0.014 | [3] 0.011 | [4] -0.174 | [5] 0.064

RABGGTB (UniProt P53611)
inactive: [1] -0.102 | [2] -0.01 | [3] 0.005 | [4] -0.048 | [5] -0.017

RDH14 (UniProt Q9HBH5)
inactive: [1] 0.123 | [2] -0.016 | [3] -0.076 | [4] 0.102 | [5] -0.058

SDHC (UniProt Q99643)
inactive: [1] -0.045 | [2] -0.016 | [3] 0.035 | [4] -0.085 | [5] -0.09

RBBP7 isoform 2 (UniProt Q16576)
inactive: [1] -0.012 | [2] -0.009 | [3] -0.03 | [4] -0.01 | [5] -0.033

RBBP7 (UniProt Q16576)
inactive: [1] -0.029 | [2] 0.013 | [3] 0.009 | [4] -0.042

RAP1GAP isoform 4 (UniProt P47736)
inactive: [1] 0.019 | [2] -0.012 | [3] -0.019 | [4] -0.009 | [5] 0.007

RAF1 isoform 2 (UniProt P04049)
Sequence of UniProt P04049 (P04049 whole entry, looked up): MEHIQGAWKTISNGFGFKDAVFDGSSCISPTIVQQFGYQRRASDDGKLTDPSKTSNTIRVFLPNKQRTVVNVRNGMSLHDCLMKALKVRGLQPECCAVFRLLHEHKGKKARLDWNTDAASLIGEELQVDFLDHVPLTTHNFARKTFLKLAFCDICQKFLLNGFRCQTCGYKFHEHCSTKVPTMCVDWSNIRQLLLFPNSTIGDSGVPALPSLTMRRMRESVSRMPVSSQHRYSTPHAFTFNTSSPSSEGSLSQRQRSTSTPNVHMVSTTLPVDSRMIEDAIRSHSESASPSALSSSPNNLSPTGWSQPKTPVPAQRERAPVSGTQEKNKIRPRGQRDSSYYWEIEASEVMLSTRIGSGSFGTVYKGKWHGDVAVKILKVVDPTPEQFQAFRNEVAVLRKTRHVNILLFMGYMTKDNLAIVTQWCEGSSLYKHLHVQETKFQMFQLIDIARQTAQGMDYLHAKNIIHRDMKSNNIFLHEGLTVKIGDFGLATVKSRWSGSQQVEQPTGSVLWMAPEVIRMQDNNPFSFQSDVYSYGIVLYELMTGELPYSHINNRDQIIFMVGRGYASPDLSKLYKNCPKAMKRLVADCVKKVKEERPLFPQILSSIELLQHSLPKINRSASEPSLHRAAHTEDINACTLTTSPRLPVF
inactive: [1] 0.024 | [2] 0.035 | [3] -0.104 | [4] -0.017 | [5] 0.013

RBBP8 isoform 2 (UniProt Q99708)
inactive: [1] -0.031 | [2] -0.133 | [3] 0.093 | [4] 0.046 | [5] -0.014

RHAG (UniProt Q02094)
inactive: [1] 0.033 | [2] -0.076 | [3] 0.145 | [4] -0.066 | [5] -0.143

RAB3IL1 (UniProt E9PK89)
inactive: [1] -0.109 | [2] 0.057 | [3] 0.014 | [4] -0.189 | [5] -0.006

RECQL4 (UniProt O94761)
inactive: [1] 0.002 | [2] -0.012 | [3] 0.073 | [4] -0.011 | [5] 0.154

RAP1B (UniProt F5GZG1)
inactive: [1] -0.082 | [2] -0.124 | [3] 0.023 | [4] -0.019 | [5] -0.282

RALGAPB (UniProt Q86X10)
inactive: [1] 0.029 | [2] 0.023 | [3] 0.085 | [4] -0.026 | [5] 0.006

RPL31 (UniProt P62899)
inactive: [1] 0.016 | [2] 0.013 | [3] -0.027 | [4] 0.041 | [5] -0.022

RLIM (UniProt Q9NVW2)
inactive: [1] 0.049 | [2] 0.135

RFC3 (UniProt P40938)
Sequence of UniProt P40938 (P40938 whole entry, looked up): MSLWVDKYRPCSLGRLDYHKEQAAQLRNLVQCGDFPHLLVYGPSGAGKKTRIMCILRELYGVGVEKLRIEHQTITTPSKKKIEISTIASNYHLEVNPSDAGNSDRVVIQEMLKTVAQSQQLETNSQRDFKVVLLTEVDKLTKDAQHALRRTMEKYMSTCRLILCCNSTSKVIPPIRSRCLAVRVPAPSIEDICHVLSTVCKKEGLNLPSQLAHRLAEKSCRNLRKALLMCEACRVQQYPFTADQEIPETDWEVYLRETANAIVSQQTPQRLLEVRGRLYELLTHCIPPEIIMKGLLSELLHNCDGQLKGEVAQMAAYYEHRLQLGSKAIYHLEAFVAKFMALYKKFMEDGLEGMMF
inactive: [1] -0.032 | [2] 0.003 | [3] 0.026 | [4] 0.055 | [5] 0.024

RAD51C (UniProt O43502)
inactive: [1] -0.028 | [2] 0.026 | [3] 0.078 | [4] -0.029 | [5] -0.004

RAB1B (UniProt Q9H0U4)
inactive: [1] -0.015 | [2] 0.021 | [3] 0.056 | [4] 0.013 | [5] -0.17

SEC16A isoform 5 (UniProt O15027)
inactive: [1] -0.013 | [2] -0.005 | [3] 0.067 | [4] 0.036 | [5] 0.011

R3HCC1 (UniProt Q9Y3T6)
Sequence of UniProt Q9Y3T6 (Q9Y3T6 whole entry, looked up, one chain of several): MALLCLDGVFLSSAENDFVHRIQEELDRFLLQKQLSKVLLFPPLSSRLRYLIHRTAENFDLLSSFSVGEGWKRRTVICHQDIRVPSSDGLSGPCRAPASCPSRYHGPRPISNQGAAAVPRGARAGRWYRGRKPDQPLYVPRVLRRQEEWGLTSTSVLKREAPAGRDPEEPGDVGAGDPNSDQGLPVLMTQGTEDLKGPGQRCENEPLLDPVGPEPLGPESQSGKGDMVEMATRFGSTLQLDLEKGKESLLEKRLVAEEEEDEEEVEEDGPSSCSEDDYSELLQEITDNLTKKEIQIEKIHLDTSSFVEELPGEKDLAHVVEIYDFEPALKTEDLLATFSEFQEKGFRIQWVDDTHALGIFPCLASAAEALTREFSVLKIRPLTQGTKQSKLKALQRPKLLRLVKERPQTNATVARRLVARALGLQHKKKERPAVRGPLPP
inactive: [1] 0.014 | [2] 0.015 | [3] 0.006 | [4] -0.014 | [5] -0.047

SCO2 (UniProt O43819)
inactive: [1] 0.026 | [2] 0.002 | [3] 0.037 | [4] 0.011 | [5] -0.074

RXRB isoform 3 (UniProt P28702)
inactive: [1] -0.214 | [2] -0.018 | [3] -0.151 | [4] -0.057 | [5] 0.06

RPS6KB1 (UniProt P23443)
inactive: [1] 0.029 | [2] -0.051 | [3] 0.027 | [4] 0.023 | [5] -0.018

RPS6KA1 (UniProt Q15418)
inactive: [1] -0.073 | [2] -0.064 | [3] -0.045 | [4] 0.015 | [5] -0.047

SEC61G (UniProt P60059)
inactive: [1] 0.269 | [2] -0.063 | [3] -0.016 | [4] -0.065 | [5] -0.225

RNASEH2B (UniProt Q5TBB1)
inactive: [1] 0.056 | [2] -0.008 | [3] -0.032 | [4] 0.038 | [5] 0.049

SBF1 isoform 4 (UniProt O95248)
inactive: [1] -0.08 | [2] 0.001 | [3] -0.094 | [4] 0.092 | [5] 0.072

RFC4 (UniProt P35249)
inactive: [1] -0.026 | [2] -0.059 | [3] 0.006 | [4] 0.028 | [5] 0.01

RASA2 (UniProt Q15283)
inactive: [1] -0.07 | [2] 0.045 | [3] 0.058 | [4] 0.025 | [5] 0.037

SESN2 (UniProt P58004)
inactive: [1] -0.074 | [2] 0.01 | [3] -0.025 | [4] -0.004 | [5] -0.01

SERPINI1 (UniProt Q99574)
Sequence of UniProt Q99574 (Q99574 whole entry, looked up): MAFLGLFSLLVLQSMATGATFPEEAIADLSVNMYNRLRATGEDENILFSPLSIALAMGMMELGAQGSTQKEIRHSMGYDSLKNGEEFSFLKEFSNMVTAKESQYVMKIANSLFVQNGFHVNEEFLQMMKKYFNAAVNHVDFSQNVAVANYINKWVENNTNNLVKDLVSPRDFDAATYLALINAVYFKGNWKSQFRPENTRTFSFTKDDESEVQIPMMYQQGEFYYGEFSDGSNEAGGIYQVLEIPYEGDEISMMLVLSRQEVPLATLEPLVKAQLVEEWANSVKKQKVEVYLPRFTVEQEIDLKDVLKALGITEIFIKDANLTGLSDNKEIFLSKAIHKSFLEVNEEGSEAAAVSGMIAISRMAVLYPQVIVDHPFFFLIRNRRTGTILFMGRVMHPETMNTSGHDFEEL
inactive: [1] 0.067 | [2] -0.033 | [3] 0.031 | [4] -0.011 | [5] -0.021

RBM22 (UniProt Q9NW64)
inactive: [1] -0.073 | [2] 0.012 | [3] 0.036 | [4] 0.072 | [5] 0

RAC2 (UniProt P15153)
inactive: [1] -0.116 | [2] 0.043 | [3] -0.032 | [4] 0.067 | [5] 0.028

REL isoform 2 (UniProt Q04864)
inactive: [1] 0.017 | [2] 0 | [3] -0.003 | [4] 0.031 | [5] 0.03

RAD50 isoform 2 (UniProt Q92878)
inactive: [1] -0.002 | [2] -0.031 | [3] 0.004 | [4] 0.008 | [5] 0.009

RNF113A (UniProt O15541)
Sequence of UniProt O15541 (O15541 whole entry, looked up): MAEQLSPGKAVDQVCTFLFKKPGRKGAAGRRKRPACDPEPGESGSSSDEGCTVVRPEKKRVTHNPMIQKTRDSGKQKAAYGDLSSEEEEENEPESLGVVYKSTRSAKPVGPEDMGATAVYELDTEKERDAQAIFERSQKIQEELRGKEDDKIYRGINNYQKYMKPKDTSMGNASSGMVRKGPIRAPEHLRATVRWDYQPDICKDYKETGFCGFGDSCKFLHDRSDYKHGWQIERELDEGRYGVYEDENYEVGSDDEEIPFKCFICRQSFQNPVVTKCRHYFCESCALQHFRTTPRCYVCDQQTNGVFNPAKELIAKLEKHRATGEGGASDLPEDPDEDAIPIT
inactive: [1] 0.047 | [2] -0.022 | [3] -0.018 | [4] -0.065 | [5] -0.066

REEP5 (UniProt Q00765)
Sequence of UniProt Q00765 (Q00765 whole entry, looked up): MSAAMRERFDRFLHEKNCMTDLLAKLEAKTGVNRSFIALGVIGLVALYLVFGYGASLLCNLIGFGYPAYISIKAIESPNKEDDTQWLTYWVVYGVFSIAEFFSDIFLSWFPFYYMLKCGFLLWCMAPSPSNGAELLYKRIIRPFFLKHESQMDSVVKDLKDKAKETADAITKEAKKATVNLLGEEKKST
inactive: [1] 0.007 | [2] 0.009 | [3] 0.028 | [4] 0.022 | [5] -0.092
